# In PubChem BioAssay AID1851 (National Center for Advancing Translational Sciences (NCATS), 2009):
# Among all 16,000 compounds or so, about 4,000 (25%) were called active. Inconclusive results (about 26%) are left out. Not all results are given here. Values without a mark were called inactive. The call rests on the fitted dose curve; in most records, active means well fitted curve in the direction sought with a large enough effect; inconclusive means small, poorly fitted or top-dose-only effect, or effect the other way; inactive means no such curve, though single readings can be large or run the other way.
# Molecular target: Cytochrome P450 2C9 (Homo sapiens) (UniProt P11712)
# Sequence (P11712 whole entry, looked up): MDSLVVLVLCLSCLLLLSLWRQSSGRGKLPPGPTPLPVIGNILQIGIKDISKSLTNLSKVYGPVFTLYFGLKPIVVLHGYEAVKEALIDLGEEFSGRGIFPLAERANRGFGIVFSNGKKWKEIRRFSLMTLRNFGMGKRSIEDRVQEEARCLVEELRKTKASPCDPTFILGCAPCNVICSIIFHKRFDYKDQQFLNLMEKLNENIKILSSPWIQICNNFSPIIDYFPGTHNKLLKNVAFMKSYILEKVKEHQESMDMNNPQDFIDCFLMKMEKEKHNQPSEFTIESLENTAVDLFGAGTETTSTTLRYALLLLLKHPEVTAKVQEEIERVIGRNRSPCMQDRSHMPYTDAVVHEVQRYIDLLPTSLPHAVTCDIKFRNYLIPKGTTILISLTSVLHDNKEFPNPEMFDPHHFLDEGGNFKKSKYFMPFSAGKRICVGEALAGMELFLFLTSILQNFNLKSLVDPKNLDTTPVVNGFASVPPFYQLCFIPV
# Test: Cytochrome panel assay with activity outcomes
# Conditions: recombinant CYP, pro-luciferin dealkylation, luminescence, p450-cyp2c9; series mostly up to 57.1 µM
# On the % scale 0 is the no-effect control and ±100 the full control effect.
Compound,"activity, negative = inhibition",AC50
O=C(O)[C@H]1CN(CCCP(=O)(O)O)CCN1,–,inactive
COC(=O)C1=C(C)OC(N)=C(C#N)C1C1CCCCC1 (stereo not drawn),–,10 µM (active)
COC(=O)[C@@]1(Cc2ccc(OC)cc2)[C@H]2c3cc(C(=O)N4CCCC4)n(Cc4cc(F)cc5c4OCOC5)c3C[C@H]2CN1C(=O)c1ccccc1,–,6.31 µM (active)
Cc1cccc(C)c1NC(=O)c1cc2c(=O)c3ccccc3oc2nc1C(F)(F)F,–,inactive
CCC1(c2ccccc2)C(=O)NCNC1=O,–,inactive
CC(C(=O)Nc1cccnc1)N1C(=O)C2C3C=CC(C3)C2C1=O (stereo not drawn),–,inactive
Cc1ccnc2nc(C(=O)OCC(=O)Nc3ccc4c(c3)OC(F)(F)O4)nn12,–,inactive
COc1ccc(C(=O)CCN(C)C)c2ccccc12,–,3.98 µM (active)
N#CCCn1c(=O)c(-c2ccc(F)cc2)nc2cnc(N3CCOCC3)nc21,–,inactive
CN1CCN(c2ncc3nc(-c4cccc(C#N)c4)c(=O)n(CCC#N)c3n2)CC1,–,inactive
COc1ccc(-n2c(=O)cnc3cnc(Oc4cccc(Cl)c4)nc32)cc1,–,inactive
Cc1cc2ccc(OC(=O)c3ccc(N=C(N)N)cc3)cc2oc1=O,3.7% [at 11.4 µM],–
COCCCN=CC1=C(O)CC(C)(C)CC1=O,–,inactive
Nc1nc2c(c(=O)[nH]1)N[C@H](CCNc1ccc(C(=O)O)cc1)CN2,10.2% [at 11.4 µM],–
C#CCCCO/N=C1/C[C@@H](O)[C@@H](O)[C@@H]2[C@@H]3C(=O)N(Cc4ccccc4)C(=O)[C@H]3CC[C@@H]12,-2.53% [at 11.4 µM],–
NCCNC(=O)c1ncsc1-c1cccc(F)c1,–,inactive
Cc1ccc(NC(=O)NNC(=O)Cn2nc(-c3ccccc3)c(-c3ccccc3)c(C#N)c2=O)cc1,–,3.16 µM (active)
Cc1sc(=NC(=O)c2ccco2)n(C)c1-c1ccccc1,–,1.12 µM (active)
COc1cccc(Cn2c(=O)c(-c3cn(C)c4ccccc34)nc3cnc(N4CCNCC4)nc32)c1,–,20 µM (active)
Nc1nc(Br)c2ccccc2c1-c1ccc(F)cc1,–,inactive
O=S(=O)(c1ccccc1)N1CCC2(CC1)CN(C(c1ccccc1)c1ccccc1)C2,–,1 µM (active)
Nc1nc(C(=O)O)c(N=Nc2ccccc2)c(=O)[nH]1,-0.919% [at 11.4 µM],–
CN(CC(=O)O)Cc1c(O)c(Cl)cc(Cl)c1Cl,13.6% [at 11.4 µM],–
CCOc1ccc(OCCOc2ncnc3ccccc23)cc1,–,17.8 µM (active)
CN(C)c1ncc2ncc(=O)n(C)c2n1,–,inactive

Compound,"activity, negative = inhibition",AC50
CCNc1ncc2nc(C)c(=O)n(C[C@H]3CCCO3)c2n1,–,inactive
O=S(=O)(O)c1ccc(N=Nc2ccccc2)cc1,-1.61% [at 11.4 µM],–
C[C@@]12C[C@H](O)[C@@H]3[C@H](CCC4=CC(=O)CC[C@]43C)[C@H]1CC[C@@H]2c1csc(N)n1,0.854% [at 11.4 µM],–
CCc1cccc2nc3c(c([Si](C)(C)C)c12)Cn1c-3cccc1=O,–,20 µM (active)
Cc1n[nH]c(C)c1N=Nc1cc(Cl)ccc1Cl,–,inactive
CCCN1C2=NCCCN2c2ccccc21,–,inactive
O=C(c1ccncc1)N1CCC2(CCCN(Cc3ccncc3)C2)CC1,–,5.01 µM (active)
CCOC(=O)CSC1=C(C#N)C(c2sccc2C)CC(=O)N1 (stereo not drawn),–,12.6 µM (active)
Cc1cc(C)n(CC(=O)N/N=C/c2ccco2)n1,–,inactive
COc1ccc2c(c1OC)C(=O)O[C@@H]2[C@H]1c2c(cc3c(c2OC)OCO3)CCN1C,–,0.126 µM (active)
Cc1ccc(COc2coc(CO)cc2=O)cc1,–,inactive
Cc1nnc(SCc2nc(N)nc(Nc3ccccc3)n2)s1,–,10 µM (active)
COc1ccc(C(OCCN2CCC[C@@H](C(=O)O)C2)(c2ccc(OC)cc2)c2ccc(OC)cc2)cc1,–,inactive
O=c1cc(-c2ccccc2)[nH]c2nc(Cl)ccc12,–,inactive
COc1ccc(NC(=O)N2CC[C@@]3(CCCN(C(=O)c4cnccn4)C3)C2)cc1,–,inactive
CS(=O)(=O)Nc1c(O)ccc2c1CCC[C@H]2C1=NCCN1,–,inactive
OCCN1CCN(CC/C=C2\c3ccccc3Sc3ccc(C(F)(F)F)cc32)CC1,–,inactive
COCC(=O)N1CCC2(CCCN(C(=O)Nc3cccc(C#N)c3)C2)CC1,–,inactive
C[C@@H]1/C=C\CC(=O)OC[C@H]2O[C@@H](C=C[C@@H]2O)[C@H](C)/C=C\CC(=O)OC[C@H]2O[C@H]1C=C[C@@H]2O,-9.33% [at 11.4 µM],–
CCOC(=O)c1nnc(-c2ccccc2)nc1NCc1ccccc1,–,25.1 µM (active)
COC(=O)c1ccc(CSc2nc3cc(Cl)ccc3s2)o1,–,3.55 µM (active)
NNC(=O)CNC(c1ccccc1)c1cc(Br)ccc1NC(=O)c1ccccc1Br (stereo not drawn),–,3.16 µM (active)
O=C(N[C@@]1(C(=O)O)C[C@@H]1c1ccccc1)c1ccccc1,5.78% [at 11.4 µM],–
CCCC/C=C/C(NC(=O)c1cccs1)c1ccccc1 (stereo not drawn),–,0.316 µM (active)
COCCN=C1Sc2nc3c(C)cccc3cc2CN1Cc1ccco1,–,4.47 µM (active)

Compound,"activity, negative = inhibition",AC50
N#CCCSC(=S)[C@H]1CCCC1=N,-3.69% [at 11.4 µM],–
Fc1ccc(-c2cnc(-c3cccs3)o2)cc1,–,12.6 µM (active)
C=CCSc1nnc2c(n1)OC(c1c(C)[nH]n(-c3ccccc3)c1=O)Nc1ccccc1-2 (stereo not drawn),–,0.447 µM (active)
O=C1[C@H]2[C@H]3[C@H](O)[C@H](O)C/C(=N/OC[C@@H](O)COCc4ccco4)[C@@H]3CC[C@@H]2C(=O)N1Cc1ccc2c(c1)OCO2,3.23% [at 11.4 µM],–
Cc1cc(C(C)(C)C)cc(C)c1CC1=NCCN1,–,inactive
CNc1ncnc2c1ncn2[C@@H]1O[C@@H](CO)[C@H](O)[C@@H]1O,–,inactive
O=C(NCCCn1ccnc1)c1ccc(Br)c(S(=O)(=O)N2CCOCC2)c1,–,0.708 µM (active)
Cc1c(C)n(C(=O)CN2CCC(C)CC2)c2ccccc12,–,inactive
CCNc1ncc2nc(C)c(=O)n(C)c2n1,–,inactive
COCC(=O)N1CCC[C@@]2(CCN(c3ncccn3)C2)C1,–,inactive
O=C(O)C1CCC(=O)N(C2CC2)C1c1ccccc1 (stereo not drawn),–,inactive
O[C@H](CN1CCN(c2cccc(Cl)c2)CC1)C(c1ccccc1)c1ccccc1,–,inactive
O=C(c1cccc(F)c1)N1CCC2(CCCN(c3ccc(-c4ccccc4)cc3)C2)CC1,–,15.8 µM (active)
c1cc(CNCCN2CCNCC2)ccn1,-4.43% [at 11.4 µM],–
c1ccc2c(c1)ncn2Cc1nnc2sc(-c3ccc4c(c3)OCO4)nn12,–,3.16 µM (active)
N[C@](CC1c2ccccc2Oc2ccccc21)(C(=O)O)[C@@H]1C[C@@H]1C(=O)O,–,inactive
Cc1cc(C(C)(C)C)c(O)c(C)c1CC1=NCCN1,–,inactive
c1ccc(-c2c3ccccc3nc3[nH]c4ccccc4c23)cc1,–,10 µM (active)
Cc1ccc(NC(=O)CCc2c(C)nc3ncnn3c2C)nc1,–,inactive
COc1cc2c(cc1OC)[C@H](c1ccccc1)CN(C)CC2,–,inactive
CCc1cc(C(c2ccccc2OC)N2CCOCC2)c(NC(=O)c2ccccc2)s1 (stereo not drawn),–,1.58 µM (active)
COc1ccc(-c2cc(C(=O)Nc3cnn(Cc4ccccc4C)c3)no2)cc1OC,–,inactive
COc1cccc(Nc2ncc3nc(-c4cn(C)c5ccccc45)c(=O)n(CCC#N)c3n2)c1,–,inactive
O=C(O)c1cc([N+](=O)[O-])ccc1NCCCc1ccccc1,–,0.501 µM (active)
CC(C)C(=O)N1CCN(c2ccccc2NC(=O)c2cccc(Cl)c2)CC1,–,14.1 µM (active)

Compound,"activity, negative = inhibition",AC50
COc1ccc(OCc2nnc(SCC(=O)O)n2N)cc1,–,inactive
CC(=O)c1ccc(N2CCC(c3cc(-c4ccc(Cl)cc4)n[nH]3)CC2)c([N+](=O)[O-])c1,–,3.98 µM (active)
CN(C)CCCN1c2ccc(O)cc2Sc2ccc(Cl)cc21,-1.91% [at 11.4 µM],–
Cn1cc(-c2nc3cnc(N4CCNCC4)nc3n(-c3ccccc3)c2=O)c2ccccc21,–,inactive
C=CCn1c(=O)c2c(nc(-c3ccc(S(=O)(=O)O)cc3)n2C)n(C)c1=O,–,inactive
Cc1cc(C)c(-c2cc([C@H](C)O/N=C\[C@@H](C)[C@H](OCc3ccccc3)C(C)C)on2)c(C)c1,-7.67% [at 11.4 µM],–
CCOC(=O)CSc1cc(=O)n(C)c2cc(Cl)ccc12,–,14.1 µM (active)
O=C1C(Cc2ccccc2)NC(=S)N1c1ccccc1 (stereo not drawn),–,inactive
COCCn1c(=O)c(-c2ccc(Cl)cc2)nc2cnc(N(C)C)nc21,–,inactive
COc1cccc([C@@H]2Oc3ccc(OC)cc3/C(=N/O[C@@H](C)c3cn([C@H]4COC[C@H]4O)nn3)[C@@H]2O)c1,-15.5% [at 11.4 µM],–
O=C1CC(N2CCN(CCc3ccccn3)CC2)C(=O)N1c1ccc(Cl)cc1 (stereo not drawn),–,inactive
NC(N)=Nc1ccc(Cl)cc1,–,inactive
Cc1cccc(NC(=S)N2CCC(N(C)CC3CCCO3)CC2)c1C (stereo not drawn),–,inactive
CCn1c2ccccc2c2cc(NS(=O)(=O)c3ccccc3C)ccc21,–,0.891 µM (active)
c1ccc(NCCSc2nc3ccccc3s2)cc1,-12.4% [at 11.4 µM],–
CO[C@H]1C[C@@H]2C[C@H](O)C[C@@H](CC(=O)O[C@@H](/C=C\CC(C)C)C[C@@H]3CC[C@H](C)[C@@H](C1)O3)O2,1.57% [at 11.4 µM],–
CCn1c(CSCc2ccc(C)cc2)nnc1SCC(=O)NCc1ccccc1,–,15.8 µM (active)
O=C(Nc1nc(-c2ccccc2)cs1)c1cccc([N+](=O)[O-])c1,–,7.08 µM (active)
CCOC(=O)c1c(CC(C)C)csc1NC=O,–,10 µM (active)
O=S(=O)(c1ccccc1)N1CCN(c2cc(-c3ccccc3)nc3ncnn23)CC1,–,12.6 µM (active)
NC[C@@H]1O[C@H](C23CC4CC(CC(C4)C2)C3)Cc2c1ccc(O)c2O,–,inactive
COC(=O)N1CCC2(CC1)CCN(c1ncccn1)CC2,–,inactive
COC(=O)[C@@]1(Cc2ccc(F)cc2)[C@H]2c3cc(C(=O)N4CCCC4)n(Cc4cccc5ccccc45)c3C[C@H]2CN1C(=O)c1ccccc1,–,1.58 µM (active)
